The whole screen tested about 5,500 compounds, of which about 2,000 (36%) were called active. Another 18% or so got no clear call; they are omitted. Rule as the data show it: active = normalized growth mostly below about 0.91 (no sharp cut-off); inconclusive = no clear call, values can overlap the other calls; inactive = mostly above about 0.92. This is one part of the list.
Experiment: chemical genetic growth profiling, strain panel (AID 1159580);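 also: tested at 20 µM; growth read once vehicle control cultures reached saturation at 30 °C; 1 = growth at the plate median or of vehicle wells; lower values mean less growth of the strain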
Conditions: growth OD
[1] = S. cerevisiae deletion strains, locus YHR030C, strain SLT2, active compounds read low
[2] = S. cerevisiae deletion strains, locus YJL187C, strain SWE1, active compounds read low

Measured: normalized growth

Cc1nn(Cc2ccccc2Cl)c(=N)s1
inactive: S. cerevisiae deletion strains, locus YAL013W, strain DEP1, active compounds read low 1.01 | S. cerevisiae deletion strains, locus YBR229C, strain ROT2, active compounds read low 0.999 | S. cerevisiae deletion strains, locus YCL061C, strain MRC1, active compounds read low 0.992 | S. cerevisiae deletion strains, locus YDL101C, strain DUN1, active compounds read low 0.991 | S. cerevisiae deletion strains, locus YDL134C, strain PPH21, active compounds read low 0.978 | S. cerevisiae deletion strains, locus YDR150W, strain NUM1, active compounds read low 0.971 | S. cerevisiae deletion strains, locus YEL061C, strain CIN8, active compounds read low 1.02 | S. cerevisiae deletion strains, locus YGR078C, strain PAC10, active compounds read low 0.997 | S. cerevisiae deletion strains, locus YGR229C, strain SMI1, active compounds read low 0.985 | [1] 0.959 | S. cerevisiae deletion strains, locus YHR087W, strain rtc3, active compounds read low 0.972 | [2] 0.995 | S. cerevisiae deletion strains, locus YJR043C, strain POL32, active compounds read low 0.991 | S. cerevisiae deletion strains, locus YJR075W, strain HOC1, active compounds read low 0.99 | S. cerevisiae deletion strains, locus YLR039C, strain RIC1, active compounds read low 0.939 | S. cerevisiae deletion strains, locus YLR058C, strain SHM2 (second series), active compounds read low 1.01 | S. cerevisiae deletion strains, locus YLR085C, strain ARP6, active compounds read low 1.03 | S. cerevisiae deletion strains, locus YLR262C, strain YPT6, active compounds read low 0.954 | S. cerevisiae deletion strains, locus YML094W, strain GIM5, active compounds read low 1.04 | S. cerevisiae deletion strains, locus YMR219W, strain ESC1, active compounds read low 0.998 | S. cerevisiae deletion strains, locus YMR263W, strain SAP30, active compounds read low 1 | S. cerevisiae deletion strains, locus YMR307W, strain GAS1, active compounds read low 0.981 | S. cerevisiae deletion strains, locus YNL153C, strain GIM3, active compounds read low 1.02 | S. cerevisiae deletion strains, locus YNL298W, strain CLA4 (second series), active compounds read low 0.932 | S. cerevisiae deletion strains, locus YNL322C, strain KRE1, active compounds read low 0.985 | S. cerevisiae deletion strains, locus YNR030W, strain Alg12, active compounds read low 0.988 | S. cerevisiae deletion strains, locus YOL006C, strain TOP1, active compounds read low 0.939 | S. cerevisiae deletion strains, locus YPL055C, strain LGE1, active compounds read low 1.06 | S. cerevisiae deletion strains, locus YPL241C, strain CIN2, active compounds read low 0.993 | S. cerevisiae deletion strains, locus YPR135W, strain CTF4, active compounds read low 0.972 | S. cerevisiae strains, strain wild type, active compounds read low 0.96

COC(=O)[C@H](c1ccccc1Cl)N1CCc2sccc2C1
inactive: S. cerevisiae deletion strains, locus YAL021C, strain ccr4, active compounds read low 0.993 | S. cerevisiae deletion strains, locus YAL026C, strain drs2, active compounds read low 0.99 | S. cerevisiae deletion strains, locus YAL030W, strain snc1, active compounds read low 0.982 | S. cerevisiae deletion strains, locus YBL061C, strain skt5, active compounds read low 0.994 | S. cerevisiae deletion strains, locus YBR009C, strain hhf1, active compounds read low 0.989 | S. cerevisiae deletion strains, locus YBR023C, strain chs3, active compounds read low 0.981 | S. cerevisiae deletion strains, locus YBR171W, strain sec66, active compounds read low 0.973 | S. cerevisiae deletion strains, locus YBR231C, strain swc5, active compounds read low 0.998 | S. cerevisiae deletion strains, locus YBR279W, strain paf1, active compounds read low 0.986 | S. cerevisiae deletion strains, locus YCL011C, strain gbp2, active compounds read low 0.968 | S. cerevisiae deletion strains, locus YCL016C, strain dcc1, active compounds read low 0.993 | S. cerevisiae deletion strains, locus YCL069W, strain vba3, active compounds read low 0.991 | S. cerevisiae deletion strains, locus YCR088W, strain abp1, active compounds read low 0.976 | S. cerevisiae deletion strains, locus YDL005C, strain med2, active compounds read low 0.991 | S. cerevisiae deletion strains, locus YDL040C, strain nat1, active compounds read low 0.961 | S. cerevisiae deletion strains, locus YDR001C, strain nth1, active compounds read low 0.985 | S. cerevisiae deletion strains, locus YDR069C, strain doa4, active compounds read low 1.01 | S. cerevisiae deletion strains, locus YDR137W, strain rgp1, active compounds read low 0.912 | S. cerevisiae deletion strains, locus YDR159W, strain sac3, active compounds read low 0.987 | S. cerevisiae deletion strains, locus YDR195W, strain ref2 0.971 | S. cerevisiae deletion strains, locus YDR297W, strain sur2, active compounds read low 0.983 | S. cerevisiae deletion strains, locus YDR334W, strain swr1, active compounds read low 0.995 | S. cerevisiae deletion strains, locus YDR335W, strain msn5, active compounds read low 1.01 | S. cerevisiae deletion strains, locus YDR392W, strain spt3, active compounds read low 0.984 | S. cerevisiae deletion strains, locus YEL003W, strain gim4, active compounds read low 0.969 | S. cerevisiae deletion strains, locus YEL037C, strain rad23, active compounds read low 0.981 | S. cerevisiae deletion strains, locus YEL061C, strain CIN8 (second series), active compounds read low 0.98 | S. cerevisiae deletion strains, locus YER015W, strain faa2, active compounds read low 0.986 | S. cerevisiae deletion strains, locus YER016W, strain bim1, active compounds read low 0.98 | S. cerevisiae deletion strains, locus YER111C, strain swi4, active compounds read low 0.972 | S. cerevisiae deletion strains, locus YER155C, strain BEM2 (second series), active compounds read low 0.97 | S. cerevisiae deletion strains, locus YFR010W, strain ubp6, active compounds read low 1 | S. cerevisiae deletion strains, locus YGL167C, strain pmr1, active compounds read low 0.967 | S. cerevisiae deletion strains, locus YGL173C, strain kem1, active compounds read low 0.979 | S. cerevisiae deletion strains, locus YGL227W, strain vid30, active compounds read low 0.988 | S. cerevisiae deletion strains, locus YGL240W, strain doc1, active compounds read low 0.989 | S. cerevisiae deletion strains, locus YGL253W, strain hxk2, active compounds read low 1 | S. cerevisiae deletion strains, locus YHR013C, strain ard1, active compounds read low 1.07 | S. cerevisiae deletion strains, locus YHR027C, strain rpn1, active compounds read low 0.987 | [1] 0.961 | S. cerevisiae deletion strains, locus YHR079C, strain IRE1, active compounds read low 0.956 | S. cerevisiae deletion strains, locus YHR142W, strain chs7, active compounds read low 1.01 | S. cerevisiae deletion strains, locus YJL092W, strain hpr5, active compounds read low 0.98 | S. cerevisiae deletion strains, locus YJL095W, strain BCK1 (second series), active compounds read low 0.983 | S. cerevisiae deletion strains, locus YJL095W, strain BCK1, active compounds read low 0.98 | S. cerevisiae deletion strains, locus YJL115W, strain asf1, active compounds read low 1 | S. cerevisiae deletion strains, locus YJL129C, strain trk1, active compounds read low 0.959 | S. cerevisiae deletion strains, locus YJL154C, strain vps35, active compounds read low 0.97 | S. cerevisiae deletion strains, locus YJL164C, strain tpk1, active compounds read low 0.976 | S. cerevisiae deletion strains, locus YJL166W, strain qcr8, active compounds read low 0.991 | [2] 0.984 | S. cerevisiae deletion strains, locus YJR066W, strain TOR1, active compounds read low 0.982 | S. cerevisiae deletion strains, locus YKL160W, strain elf1, active compounds read low 0.988 | S. cerevisiae deletion strains, locus YKR026C, strain gcn3, active compounds read low 1 | S. cerevisiae deletion strains, locus YKR091W, strain srl3, active compounds read low 0.983 | S. cerevisiae deletion strains, locus YLL001W, strain dnm1, active compounds read low 1.01 | S. cerevisiae deletion strains, locus YLL026W, active compounds read low 0.977 | S. cerevisiae deletion strains, locus YLL041C, strain sdh2, active compounds read low 0.991 | S. cerevisiae deletion strains, locus YLR027C, strain aat2, active compounds read low 0.983 | S. cerevisiae deletion strains, locus YLR113W, strain HOG1, active compounds read low 0.932 | S. cerevisiae deletion strains, locus YLR221C, strain rsa3, active compounds read low 0.992 | S. cerevisiae deletion strains, locus YLR258W, strain gsy2, active compounds read low 0.982 | S. cerevisiae deletion strains, locus YLR262C, strain YPT6 (second series), active compounds read low 0.95 | S. cerevisiae deletion strains, locus YLR320W, strain mms22, active compounds read low 0.963 | S. cerevisiae deletion strains, locus YLR342W, strain FKS1, active compounds read low 0.982 | S. cerevisiae deletion strains, locus YLR357W, strain rsc2, active compounds read low 1.09 | S. cerevisiae deletion strains, locus YLR370C, strain arc18, active compounds read low 0.975 | S. cerevisiae deletion strains, locus YLR384C, strain iki3, active compounds read low 0.975 | S. cerevisiae deletion strains, locus YML120C, strain ndi1, active compounds read low 0.961 | S. cerevisiae deletion strains, locus YMR058W, strain fet3, active compounds read low 0.989 | S. cerevisiae deletion strains, locus YMR125W, strain sto1, active compounds read low 0.993 | S. cerevisiae deletion strains, locus YMR129W, active compounds read low 0.979 | S. cerevisiae deletion strains, locus YMR205C, strain PFK2, active compounds read low 0.971 | S. cerevisiae deletion strains, locus YMR231W, strain pep5, active compounds read low 0.995 | S. cerevisiae deletion strains, locus YNL071W, strain lat1, active compounds read low 0.968 | S. cerevisiae deletion strains, locus YNL183C, strain NPR1, active compounds read low 0.941 | S. cerevisiae deletion strains, locus YNL209W, strain ssb2, active compounds read low 0.998 | S. cerevisiae deletion strains, locus YNL248C, strain rpa49, active compounds read low 1.07 | S. cerevisiae deletion strains, locus YNL322C, strain KRE1 (second series), active compounds read low 0.981 | S. cerevisiae deletion strains, locus YNR049C, strain mso1, active compounds read low 0.978 | S. cerevisiae deletion strains, locus YOR001W, strain rrp6, active compounds read low 1 | S. cerevisiae deletion strains, locus YOR070C, strain gyp1, active compounds read low 0.986 | S. cerevisiae deletion strains, locus YOR080W, strain dia2, active compounds read low 0.994 | S. cerevisiae deletion strains, locus YOR083W, strain WHI5, active compounds read low 0.981 | S. cerevisiae deletion strains, locus YOR106W, strain vam3, active compounds read low 1.03 | S. cerevisiae deletion strains, locus YOR231W, strain MKK1, active compounds read low 0.938 | S. cerevisiae deletion strains, locus YOR265W, strain rbl2, active compounds read low 0.985 | S. cerevisiae deletion strains, locus YOR270C, strain vph1, active compounds read low 1.02 | S. cerevisiae deletion strains, locus YOR290C, strain snf2, active compounds read low 1.02 | S. cerevisiae deletion strains, locus YPL051W, strain arl3, active compounds read low 0.992 | S. cerevisiae deletion strains, locus YPL078C, strain atp4, active compounds read low 0.996 | S. cerevisiae deletion strains, locus YPL106C, strain sse1, active compounds read low 0.987 | S. cerevisiae deletion strains, locus YPL240C, strain hsp82, active compounds read low 0.986 | S. cerevisiae deletion strains, locus YPL256C, strain CLN2, active compounds read low 0.894
